Source: PubChem BioAssay AID720519 (National Center for Advancing Translational Sciences (NCATS), 2013)
Inconclusive results are not listed. The source made the active and inactive calls. The call rests on the fitted dose curve; in most records, active means well fitted activation curve with a large enough effect; inconclusive means small, poorly fitted or top-dose-only effect; inactive means flat fitted curve, though single readings scatter.

Assay: qHTS for Inhibitors of Cell Surface uPA Generation: Confirmatory Assay for Cherry-picked Compounds; further: 0% is about no effect
Conditions: cell surface uPA activity generation, qHTS confirmation; series mostly up to 115 µM; inhibition: at the top concentration
Outline: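 RAW 264.7 cells at 4000/well, incubated overnight, then treated with compounds. After 24 h at 37 C, viability was read by ATPlite luminescence. An increase in signal indicates blocked uPA-dependent LF entry.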

SMILES | inhibition
CC(C)(C)OC(=O)N(Cc1ccccc1)Cc1ccccc1OCc1cccc(NC(=O)C2CC2)c1 | -3% (inactive)
Cc1nn(C)c(C)c1S(=O)(=O)N1CCC(C(=O)NC2CCCCCC2)CC1 | -1.06% (inactive)
C=CCc1cc(S(=O)(=O)c2ccc(O)c(CC=C)c2)ccc1O | 3.72% (inactive)
CCCCn1c(N)c(N(CCC(C)C)C(=O)c2sc3nc4n(c(=O)c3c2C)CCC4)c(=O)[nH]c1=O | 6.8% (inactive)
COc1cc(C(=O)Nc2nnc(C)s2)cc(OC)c1OC | -2.35% (inactive)
